Screens (PubChem)
A selection: hits, their analogues and other compounds. The true share with any hit is near 1.1%.
SRC2 inh: inhibition of GAL4-SRC2 driven luciferase reporter, primary screen, SRC2 inhibitor project, cell-based, luminescence | Nuclear receptor coactivator 2 (Homo sapiens), Q15596 | HEK293 GAL4-SRC2 luciferase reporter | inhibition, % at 9 µM | 370,000 compounds, 0.17% hits;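 active = inhibition above the mean inhibition of all tested compounds plus 3 SD, set per campaign, cut at about 52% in these data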;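 note: 0% = DMSO treated cells and 100% = cells given Gossypol at 36 µM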
Gli-Sufu block: Gli-Sufu pathway antagonists, primary screen, luciferase luminescence, Sufu-KO-LIGHT cells, uHTS. Sufu-KO-LIGHT fibroblasts, Gli luciferase reporter luminescence. inhibition, % at 5 µM. 340,000 compounds, 0.74% hits. AID 588413, 2011;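 active = inhibition above about 55%, limit read from the data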;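 note: 0% = DMSO-treated cells and 100% = wells with medium but no cells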
SRC1 inh: SRC1 coactivator transcriptional activity inhibitors, primary screen, cell-based, luminescence | Nuclear receptor coactivator 1 (Homo sapiens), Q15788 | HEK293 GAL4-SRC1 luciferase reporter | inhibition, % at 3.6 µM | 360,000 compounds, 0.12% hits | AID 588354, 2011;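 active = inhibition above the campaign mean plus 3 SD, with each screening campaign given its own cutoff, cut at about 60% in these data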;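 note: 0% = DMSO treated cells and 100% = gossypol at 36 µM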
Target sequence (Q15788 whole entry, looked up, the tested form may be a part): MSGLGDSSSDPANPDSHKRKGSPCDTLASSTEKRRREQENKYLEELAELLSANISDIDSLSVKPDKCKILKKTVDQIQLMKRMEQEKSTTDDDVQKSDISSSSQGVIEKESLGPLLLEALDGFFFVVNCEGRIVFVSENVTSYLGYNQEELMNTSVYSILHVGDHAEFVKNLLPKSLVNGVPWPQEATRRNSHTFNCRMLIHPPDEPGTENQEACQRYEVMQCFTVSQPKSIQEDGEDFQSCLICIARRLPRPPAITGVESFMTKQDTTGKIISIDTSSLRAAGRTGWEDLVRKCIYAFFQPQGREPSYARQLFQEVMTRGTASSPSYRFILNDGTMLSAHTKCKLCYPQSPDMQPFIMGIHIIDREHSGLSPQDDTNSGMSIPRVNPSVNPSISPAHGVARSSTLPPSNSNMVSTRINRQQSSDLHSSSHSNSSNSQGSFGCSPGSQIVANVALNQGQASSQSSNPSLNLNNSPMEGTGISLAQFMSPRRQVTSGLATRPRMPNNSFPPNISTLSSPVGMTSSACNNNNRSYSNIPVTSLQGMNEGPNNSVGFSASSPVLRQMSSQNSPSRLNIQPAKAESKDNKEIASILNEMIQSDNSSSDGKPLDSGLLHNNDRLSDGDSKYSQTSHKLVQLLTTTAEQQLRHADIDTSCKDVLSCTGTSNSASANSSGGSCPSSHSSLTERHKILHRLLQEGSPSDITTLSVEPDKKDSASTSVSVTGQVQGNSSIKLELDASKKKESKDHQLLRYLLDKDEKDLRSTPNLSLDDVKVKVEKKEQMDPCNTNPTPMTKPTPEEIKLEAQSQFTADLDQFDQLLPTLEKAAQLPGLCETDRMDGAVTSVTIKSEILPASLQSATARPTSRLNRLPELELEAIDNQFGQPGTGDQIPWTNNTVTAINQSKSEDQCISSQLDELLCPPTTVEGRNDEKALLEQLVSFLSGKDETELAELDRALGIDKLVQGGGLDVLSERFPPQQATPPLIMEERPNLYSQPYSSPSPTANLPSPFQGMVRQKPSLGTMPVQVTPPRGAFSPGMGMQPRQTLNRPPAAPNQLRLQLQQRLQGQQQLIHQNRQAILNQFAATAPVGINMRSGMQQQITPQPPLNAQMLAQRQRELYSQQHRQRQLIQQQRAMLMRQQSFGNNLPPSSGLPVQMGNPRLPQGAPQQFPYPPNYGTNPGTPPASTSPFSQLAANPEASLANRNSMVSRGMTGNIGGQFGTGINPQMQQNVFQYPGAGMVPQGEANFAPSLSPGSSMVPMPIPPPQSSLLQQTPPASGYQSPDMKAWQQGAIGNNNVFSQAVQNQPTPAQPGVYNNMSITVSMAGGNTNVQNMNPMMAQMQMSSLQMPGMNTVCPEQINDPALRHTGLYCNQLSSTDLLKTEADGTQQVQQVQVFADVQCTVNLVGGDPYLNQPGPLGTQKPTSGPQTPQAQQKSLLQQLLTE
SRC3 inh: SRC3 coactivator transcriptional activity inhibitors, primary screen, cell-based, luminescence. Nuclear receptor coactivator 3 (Homo sapiens), Q9Y6Q9. HEK293 GAL4-SRC3 luciferase reporter. inhibition, % at 3.6 µM. 360,000 compounds, 0.17% hits. AID 588352, 2011;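 active = inhibition above a per-campaign cutoff, the mean of all compounds plus 3 SD, cut at about 60% in these data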;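 note: 0% = DMSO-treated cells and 100% = gossypol-treated cells at 36 µM; higher means less SRC3-driven luciferase light from the GAL4 reporter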
Shn3 inh set2: reduction of Shn3 3'UTR firefly luciferase signal, primary screen, Schnurri-3 inhibitor project, cell-based, Clone20 osteoblasts, set 2; Clone20 osteoblast Shn3 3'UTR firefly luciferase, 24 h; inhibition, % at 12.5 µM; 360,000 compounds, 0.52% hits; AID 588674, 2011;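 active = mean inhibition of at least 75% with every replicate also reaching 75%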;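 note: 0% = median of neutral control wells and 100% = pilot-screen positive control compound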
NR5A2 inv ag: LRH-1 (NR5A2) inverse agonists, primary screen, cell-based, luminescence, HEK293T, StAR-luciferase reporter; 360,000 compounds, 0.13% hits; inhibition, % at 3.6 µM; AID 602396, 2012; LRH-1 transfected, 24 h;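 active = inhibition above the mean inhibition of all tested compounds plus 3 SD, cut at about 73% in these data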;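 note: 0% = DMSO wells and 100% = reporter-only cells lacking LRH-1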
Gli antag conf: Gli-SUFU pathway antagonists, confirmation, single concentration, luciferase luminescence, Sufu-KO-LIGHT cells; shares compounds with Gli-Sufu block; Gli luciferase reporter; inhibition, % at 5 µM; 2,500 compounds, 40% hits; AID 602428, 2012;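 active = mean inhibition at 5 µM reaching about 45%, limit read from the data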;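 note: plate controls were DMSO-treated cells for no effect and wells lacking cells for full effect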
SufuKO cytotox: cytotoxicity in Sufu-KO-LIGHT cells, confirmation, cytotoxicity control for Gli-SUFU antagonist project, cell-based, ATP luminescence, single concentration | cytotoxicity, % at 5 µM | shares compounds with Gli-Sufu block | 2,500 compounds, 32% hits | AID 651994, 2013;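 active = mean cytotoxicity at 5 µM above about 25%, limit read from the data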;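 note: cells exposed to compound overnight for roughly 16 to 18 hours; plate controls were DMSO wells with cells for no effect and medium without cells for full effect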
Wnt3a counter: Wnt3a reporter signal inhibition, confirmation, counter-screen for Gli-SUFU antagonist project, Wnt-LIGHT cells, luminescence, single concentration; shares compounds with Gli-Sufu block; inhibition, % at 6.25 µM; Wnt3a-driven luciferase reporter; 2,500 compounds, 20% hits;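 active = mean inhibition above about 25%, limit read from the data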
The depositor's hits bear a star; i = inactive; · = no result shown; ! = repeats disagree.

SMILES	SRC2 inh	Gli-Sufu block	SRC1 inh	SRC3 inh	Shn3 inh set2	NR5A2 inv ag	Gli antag conf	SufuKO cytotox	Wnt3a counter
Cc1cc(C(C)(C)C)cc(C)c1C[n+]1ccc2ccccc2c1	1	79*	44	56	78	61	88*	23	46*
COc1ccc(/C=C2\SC(=S)N(CCC(=O)Nc3ccc(C(=O)O)cc3)C2=O)cc1	5	32	-13	8	-16	-6	·	·	·
Nc1c(Cl)ncnc1N/N=C/c1cccnc1	-8	10	-4	3	-16	-8	·	·	·
O=C(c1cc(Cl)cc(Cl)c1)N1CC[C@H]2[C@H](CCCN2Cc2cc(F)cc(F)c2)C1	17	·	·	·	·	·	·	·	·
C=CCN1[C@H](CO)[C@H](c2ccc(Br)cc2)[C@@H]1C#N	-32	·	·	·	·	·	·	·	·
O=C(CN1C(=O)c2ccccc2S1(=O)=O)c1ccccc1	9	73*	-24	12	52	-28	80*	11	93*
COc1ccc(CCNC(=O)CCC(=O)Nc2ccc3nc(N4CCN(C)CC4)cc(C)c3c2)cc1OC	2	51	-24	12	5	9	26	20	-10
COc1ccc(-c2c(C)nn3c(NC4CCCC4)cc(C)nc23)cc1OC	-8	1	5	19	-21	54	·	·	·
CCC[C@H]1NC(=O)[C@H](C)N(C)C(=O)C(C)(C)C(=O)C(C)NC(=O)[C@H](Cc2ccc(OC)cc2)N(C)C(=O)[C@H](C(C)C)N(C)C(=O)CNC(=O)[C@H](CC(C)C)N(C)C(=O)CNC(=O)[C@H]([C@@H](C)CC)OC(=O)[C@H]1C (stereo partly specified)	·	75*	·	·	·	·	89*	58*	61*
O=C(NCc1ccc(F)cc1)C(c1ccccc1)c1ccccc1	7	-3	-45	7	15	3	·	·	·
COc1ccc(N2C(=O)CC(Sc3nnc(-c4ccccc4)o3)C2=O)cc1 (stereo unspecified)	-7	6	-6	2	61	-8	·	·	·
OC(c1ccccc1)C(O)c1ccccc1 (stereo unspecified)	-36	3	-2	-9	8	-5	·	·	·
COc1ccc(O)c(C(=O)c2cnc3c(c2)c(=O)[nH]c(=O)n3C)c1	1	57*	0	7	-2	-18	28	7	33*
OC(CN1CCCCCC1)CN(c1ccccc1)c1ccccc1 (stereo unspecified)	18	52	20	10	34	10	16	12	-30
Cc1ccc(N(CC(=O)NC2CCCCC2)S(=O)(=O)c2c(C)noc2C)cc1	16	50	18	0	-25	-12	14	18	-35
Cc1cc(=O)oc2cc(OCC3CC(c4ccc(N(C)C)cc4)=NO3)ccc12 (stereo unspecified)	-9	99*	-25	-6	2	24	0	17	-71
Cc1nn(C)c(C)c1CN(Cc1nc(CCC(C)C)no1)C(C)C	19	79*	19	19	76	48	73*	26*	51*
Cn1c(=NC(=O)CS(=O)(=O)c2ccccc2)sc2ccccc21	-42	-37	-58	-55	-45	-104	·	·	·
COc1ccc(OC)c(S(=O)(=O)N2CCCC(C(=O)Nc3c(C)n(C)n(-c4ccccc4)c3=O)C2)c1 (stereo unspecified)	-10	·	·	·	·	·	·	·	·
Cc1ccc(-n2c(SCC(=O)Nc3ccccc3-c3ccccc3)nnc2-c2ccccn2)cc1	5	·	·	·	·	·	·	·	·
Cc1cc(C(=O)COc2ccccc2C(N)=O)c(C)n1CC1CCCO1 (stereo unspecified)	-2	58*	-21	21	73	33	56*	37*	21
O=c1c2c([nH]c3ccccc13)CCC2	-18	60*	-4	14	29	4	30	6	6
CCOC(=O)c1cc2sccc2n1CC(=O)OC(C)C	1	6	0	11	2	28	·	·	·
Cc1ccccc1Oc1ccc(NC(=O)C2CC=CCC2C(=O)O)cc1 (stereo unspecified)	-8	-5	-10	9	-14	16	·	·	·
CCn1c(SCC(=O)Nc2ccc(C(C)C)cc2)nnc1-c1ccc(C(C)(C)C)cc1	0	·	·	·	·	·	·	·	·
SMILES	SRC2 inh	Gli-Sufu block	SRC1 inh	SRC3 inh	Shn3 inh set2	NR5A2 inv ag	Gli antag conf	SufuKO cytotox	Wnt3a counter
CC(C)c1ccc(NC(=O)N2CCOCC2)cc1	-43	60*	-79	-52	-64	-44	-11	4	-55
C[C@@H]1[C@@H](O)C[C@@]2(C[C@H](O)c3cc(F)ccc3O2)O[C@H]1c1ccccc1Cl	9	·	·	·	·	·	·	·	·
CCOC(=O)N1C(=O)C[C@](Sc2ccc(OC)cc2)(C(=O)N(C)C)[C@H]1c1ccc(OC)cc1	8	·	·	·	·	·	·	·	·
CCOc1ccccc1/C=N/NC(=O)c1c(C)nc2ccc(Br)cn12	-1	-3	6	-17	19	8	·	·	·
Cc1c(C(=O)N2CCN(Cc3ccccc3)CC2)oc2c1C(=O)CC(C)(C)C2	-8	52	-6	11	-6	-12	15	13	-44
CCNC(=S)N(CCN(C)C)Cc1cc2cc(OCC)ccc2[nH]c1=O	-5	60*	-21	13	1	-29	23	12	-8
CCN1CCN(C(=O)CCNC(=O)Cn2ccc3ccccc3c2=O)CC1	5	6	6	15	-4	8	·	·	·
CC(C)(O)C#Cc1ccc(N2C(c3ccsc3)=Cc3ccc(F)cc3C2c2c[nH]c3ccc(C#N)cc23)cc1 (stereo unspecified)	-27	·	·	·	·	-4	·	·	·
Cc1ccc(-c2cc(-c3nnc4sc(COc5ccccc5)nn34)[nH]n2)cc1	-6	·	·	·	·	·	·	·	·
C=CC(=O)N1C/C(=C/c2ccccc2)C(=O)/C(=C\c2ccccc2)C1	67*	-1	i	-164	97*	70	·	·	·
